# Out of some 2,300 compounds screened, about 900 (39%) were called active.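 How the source made its calls: active means mean duplicate percent inhibition, scaled so buffer wells are 0 and the reference blocker 100, over three buffer SD above buffer mean; inactive means the rest.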 Not all results are given here.
# Biological target: Anoctamin-1 (Mus musculus) (UniProt Q8BHY3)
# Assay: TMEM16A chloride channel inhibitors, confirmation, cell-based, re-confirmation (AID 652189)
# Details: HEK293 TMEM16A/YFP-H148Q, iodide quench fluorescence, at 10 µM, ionomycin added to raise cell calcium; hits give high values
# Anoctamin-1 (Mus musculus), sequence (Q8BHY3 whole entry, looked up): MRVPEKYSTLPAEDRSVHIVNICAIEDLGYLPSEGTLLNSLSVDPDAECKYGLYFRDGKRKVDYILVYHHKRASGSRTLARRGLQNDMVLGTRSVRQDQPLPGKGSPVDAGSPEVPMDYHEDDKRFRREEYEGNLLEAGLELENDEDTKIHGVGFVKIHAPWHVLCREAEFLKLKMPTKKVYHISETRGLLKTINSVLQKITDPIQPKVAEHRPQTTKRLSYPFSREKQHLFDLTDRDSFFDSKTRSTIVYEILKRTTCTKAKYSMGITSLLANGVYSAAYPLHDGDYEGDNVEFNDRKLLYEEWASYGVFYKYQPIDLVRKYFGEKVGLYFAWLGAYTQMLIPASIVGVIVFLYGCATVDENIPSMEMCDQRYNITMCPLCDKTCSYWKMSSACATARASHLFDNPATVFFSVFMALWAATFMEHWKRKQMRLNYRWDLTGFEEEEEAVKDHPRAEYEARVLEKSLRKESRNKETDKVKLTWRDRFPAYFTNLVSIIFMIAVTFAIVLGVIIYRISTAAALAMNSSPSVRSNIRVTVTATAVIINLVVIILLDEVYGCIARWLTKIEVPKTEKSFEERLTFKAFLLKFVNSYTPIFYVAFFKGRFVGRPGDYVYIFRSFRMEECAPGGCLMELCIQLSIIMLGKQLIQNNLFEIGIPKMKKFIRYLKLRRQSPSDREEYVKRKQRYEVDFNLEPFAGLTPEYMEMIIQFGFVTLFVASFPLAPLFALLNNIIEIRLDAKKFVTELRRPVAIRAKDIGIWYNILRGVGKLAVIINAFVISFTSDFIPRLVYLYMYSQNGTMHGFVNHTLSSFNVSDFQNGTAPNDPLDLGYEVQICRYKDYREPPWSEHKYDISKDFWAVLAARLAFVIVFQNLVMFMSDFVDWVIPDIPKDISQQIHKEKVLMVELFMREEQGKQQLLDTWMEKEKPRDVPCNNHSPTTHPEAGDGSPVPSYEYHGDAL
row,SMILES,inhibition
1,CCCCCn1c(=O)c(C(=O)NCc2ccccn2)c(O)c2ccccc21,23% (active)
2,CCN(CC)C(=O)c1ccc(NC(=O)c2cc(-n3cnnc3)ccc2Cl)cc1,inactive
3,CCOc1cccc(=NC2CCCCC2)c2c(C)[nH]c(C)c12,inactive

# Reference: PubChem BioAssay AID652189 (Johns Hopkins Ion Channel Center, 2013)
